Where “and” joins values, the source holds several entries; their conditions need not be identical. Identical values can stand only once. Records with an inconclusive call do not appear. Where a call stands in place of a potency, no number is given. A structure can be active in one record and inactive in another. Calls of active or inactive are those of the source. Calls come from the whole dose curve.
Assay: qHTS assay to identify small molecule agonists of the sonic hedgehog signaling (Shh) pathway (AID 1259368);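 note: NIH/3T3-derived 3T3Gli1-Luc cells carrying a stable Gli1-driven firefly luciferase reporter; nearly all actives have a fitted effect of over 15% in size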
Details: NIH/3T3 Gli1-Luc reporter, luciferase, 24 h; series mostly up to 92.4 µM
Procedure, shortened: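 Steps: seed 3T3 Gli1-Luc cells, incubate 4 hr at 37 C, pin-transfer compounds in DMSO alongside a positive control, incubate 24 hr, add luciferase detection reagent, wait 30 min at room temperature, read luminescence.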

| SMILES | Potency |
| --- | --- |
| CCCCC(CC)COC(=O)c1ccc(C(=O)OCC(CC)CCCC)c(C(=O)OCC(CC)CCCC)c1 (stereo not given) | inactive |
| C[C@]12CCC(=O)C(O)=C1CC[C@@H]1[C@@H]2CC[C@]2(C)C(=O)CC[C@@H]12 | inactive |
| Oc1cc(Cl)ccc1Oc1ccc(Cl)cc1Cl | inactive |
| CCC(C)(c1ccc(O)cc1)c1ccc(O)cc1 | inactive |
| O=C(NC(=O)c1c(F)cccc1F)Nc1ccc(Cl)cc1 | inactive |
| c1cc(OCC2CO2)ccc1Cc1ccc(OCC2CO2)cc1 (stereo not given) | inactive |
| C#CCOS(=O)OC1CCCCC1Oc1ccc(C(C)(C)C)cc1 (stereo not given) | inactive |
| CCN(CC)C(=O)SCc1ccc(Cl)cc1 | inactive |
| CC(C)Oc1cc(-n2nc(C(C)(C)C)oc2=O)c(Cl)cc1Cl | inactive |
| O=C(Nc1ccc(Br)cc1)c1cc(Br)cc(Br)c1O | inactive |
| CNC(=O)Oc1cccc2c1OC(C)(C)O2 | inactive |
| CC(C)=CC1C(C(=O)OCc2coc(Cc3ccccc3)c2)C1(C)C (stereo not given) | inactive |
| NNC(N)=S | inactive |
| Nc1cccnc1 | inactive |
| CN(C)c1ccc(C(=O)c2ccc(N(C)C)cc2)cc1 | inactive |
| N#Cc1cc(Br)c(O)c(Br)c1 | inactive |
| O=[N+]([O-])c1ccc(O)c([N+](=O)[O-])c1 | inactive |
| CCN(CC)C(=O)/C(Cl)=C(\C)OP(=O)(OC)OC | inactive |
| Oc1cc(Cl)c(Cl)cc1Cl | inactive |

| SMILES | Potency |
| --- | --- |
| CCOC(=S)S | inactive |
| COP(=S)(OC)Oc1ccc([N+](=O)[O-])cc1 | inactive |
| O=S(=O)(Oc1ccc(Cl)cc1)c1ccc(Cl)cc1 | inactive |
| N#CC(Br)Br | inactive |
| CCOP(=S)(OCC)O/N=C(\C#N)c1ccccc1 | inactive |
| CCC(C)(C)c1ccc(O)cc1 | inactive |
| Nn1cnnc1 | inactive |
| NC(=S)Nc1ccccc1 | inactive |
| Nc1ccncc1 | inactive |
| CC(O)CCO (stereo not given) | inactive |
| Oc1c(Cl)c(Cl)c(Cl)c(Cl)c1Cl | inactive |
| CCOc1cc(Oc2ccc(C(F)(F)F)cc2Cl)ccc1[N+](=O)[O-] | inactive |
| CCOc1cc(C=O)ccc1O | inactive |
| CC(C)c1ccc(CO)cc1 | inactive |
| CCOC(=O)C(C)OC(=O)c1cc(Oc2ccc(C(F)(F)F)cc2Cl)ccc1[N+](=O)[O-] (stereo not given) | inactive |
| Clc1nc(Cl)nc(Cl)n1 | inactive |
| O=C1C=CC(=O)C=C1 | inactive |
| CCOCN(C(=O)CCl)c1c(C)cccc1CC | inactive |
| C=CCc1ccc(OC)cc1 | inactive |

Assay: qHTS assay to identify small molecule antagonists of the sonic hedgehog signaling (Shh) pathway (AID 1259369); note: nearly all actives have a fitted effect of over 45% in size; note: potency is the fitted concentration of half-maximal effect
Details: NIH/3T3 Gli1-Luc reporter, Shh antagonist, luminescence 24 h; series mostly up to 92.4 µM
Procedure, shortened: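 Inhibition of Shh signalling is measured as reduced Gli1-response-element firefly luciferase output in an NIH/3T3-derived stable reporter clone stimulated with conditioned medium for 24hr.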

| SMILES | Potency |
| --- | --- |
| CCCCC(CC)COC(=O)c1ccc(C(=O)OCC(CC)CCCC)c(C(=O)OCC(CC)CCCC)c1 (stereo not given) | inactive |
| Oc1cc(Cl)ccc1Oc1ccc(Cl)cc1Cl | 5.58 µM (active) |
| CCC(C)(c1ccc(O)cc1)c1ccc(O)cc1 | 24.3 µM (active) and 61.1 µM (active) |
| O=C(NC(=O)c1c(F)cccc1F)Nc1ccc(Cl)cc1 | inactive |
| c1cc(OCC2CO2)ccc1Cc1ccc(OCC2CO2)cc1 (stereo not given) | 19.4 µM (active) and 21.7 µM (active) |
| C#CCOS(=O)OC1CCCCC1Oc1ccc(C(C)(C)C)cc1 (stereo not given) | 687 nM (active) and 2.17 µM (active) |
| CCN(CC)C(=O)SCc1ccc(Cl)cc1 | inactive |
| CC(C)Oc1cc(-n2nc(C(C)(C)C)oc2=O)c(Cl)cc1Cl | inactive |
| O=C(Nc1ccc(Br)cc1)c1cc(Br)cc(Br)c1O | 13.7 µM (active) and 13.3 µM (active) |
| CNC(=O)Oc1cccc2c1OC(C)(C)O2 | inactive |
| CC(C)=CC1C(C(=O)OCc2coc(Cc3ccccc3)c2)C1(C)C (stereo not given) | 24.4 µM (active) and 30.6 µM (active) |
| NNC(N)=S | 8.97 µM (active) and 12.2 µM (active) |
| Nc1cccnc1 | inactive |
| CN(C)c1ccc(C(=O)c2ccc(N(C)C)cc2)cc1 | inactive and 24.3 µM (active) |
| N#Cc1cc(Br)c(O)c(Br)c1 | 15.3 µM (active) and 7.41 µM (active) |
| O=[N+]([O-])c1ccc(O)c([N+](=O)[O-])c1 | 30.8 µM (active) and 30.6 µM (active) |
| CCN(CC)C(=O)/C(Cl)=C(\C)OP(=O)(OC)OC | inactive |
| Oc1cc(Cl)c(Cl)cc1Cl | inactive |
| CCOC(=S)S | 10.9 µM (active) and 13 µM (active) |

| SMILES | Potency |
| --- | --- |
| COP(=S)(OC)Oc1ccc([N+](=O)[O-])cc1 | inactive |
| O=S(=O)(Oc1ccc(Cl)cc1)c1ccc(Cl)cc1 | inactive |
| N#CC(Br)Br | inactive |
| CCOP(=S)(OCC)O/N=C(\C#N)c1ccccc1 | inactive |
| CCC(C)(C)c1ccc(O)cc1 | inactive |
| Nn1cnnc1 | inactive |
| NC(=S)Nc1ccccc1 | inactive |
| Nc1ccncc1 | inactive |
| CC(O)CCO (stereo not given) | inactive |
| Oc1c(Cl)c(Cl)c(Cl)c(Cl)c1Cl | inactive |
| CCOc1cc(Oc2ccc(C(F)(F)F)cc2Cl)ccc1[N+](=O)[O-] | inactive |
| CCOc1cc(C=O)ccc1O | inactive |
| CC(C)c1ccc(CO)cc1 | inactive |
| CCOC(=O)C(C)OC(=O)c1cc(Oc2ccc(C(F)(F)F)cc2Cl)ccc1[N+](=O)[O-] (stereo not given) | inactive |
| Clc1nc(Cl)nc(Cl)n1 | inactive |
| O=C1C=CC(=O)C=C1 | inactive |
| CCOCN(C(=O)CCl)c1c(C)cccc1CC | 18.3 µM (active) and 19.3 µM (active) |
| C=CCc1ccc(OC)cc1 | inactive |
